From PubChem BioAssay (NCATS)
Records with an inconclusive call do not appear. Unmarked numbers belong to inactive results. Activity calls are given as the source filed them. Unless noted, the call rests on the fitted dose curve; in most records, active means well fitted cell-killing curve with a large enough effect; inconclusive means small, poorly fitted or top-dose-only effect; inactive means flat fitted curve, though single readings scatter.

Target: Nucleoprotein (Lymphocytic choriomeningitis virus (strain Armstrong)) (UniProt P09992)
Assay: qHTS for Inhibitors of the Functional Ribonucleoprotein Complex (vRNP) of Lymphocytic Choriomeningitis Arenaviruses (LCMV): LCMV Primary Screen - GLuc reporter signal (AID 1347086; calls by dose curve; further: nearly all actives have a fitted effect of over 70% in size; on activity change, negative = inhibition: on the % scale 0 is the no-effect control and ±100 the full control effect)
Details: LCMV minigenome vRNP cell assay, Gaussia luciferase reporter; series mostly up to 57.5 µM; activity change, negative = inhibition: at the top concentration
Potency means the concentration at half of the fitted maximal effect.

Chain of Nucleoprotein (Lymphocytic choriomeningitis virus (strain Armstrong)) (P09992 whole entry, looked up): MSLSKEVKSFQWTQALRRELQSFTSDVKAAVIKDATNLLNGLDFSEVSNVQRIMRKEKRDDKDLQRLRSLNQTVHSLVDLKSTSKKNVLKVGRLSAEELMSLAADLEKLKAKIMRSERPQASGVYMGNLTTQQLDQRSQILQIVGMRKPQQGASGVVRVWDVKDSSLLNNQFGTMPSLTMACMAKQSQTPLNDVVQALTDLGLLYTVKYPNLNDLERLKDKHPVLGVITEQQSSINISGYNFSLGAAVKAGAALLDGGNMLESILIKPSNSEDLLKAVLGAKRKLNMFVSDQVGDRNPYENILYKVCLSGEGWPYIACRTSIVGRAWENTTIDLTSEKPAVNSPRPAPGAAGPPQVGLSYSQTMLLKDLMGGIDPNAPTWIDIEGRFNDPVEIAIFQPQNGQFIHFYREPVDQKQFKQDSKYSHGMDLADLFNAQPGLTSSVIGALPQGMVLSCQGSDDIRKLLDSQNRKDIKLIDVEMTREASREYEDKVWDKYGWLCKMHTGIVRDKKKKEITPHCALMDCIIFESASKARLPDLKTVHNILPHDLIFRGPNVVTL

| SMILES | activity change, negative = inhibition | Potency |
| --- | --- | --- |
| CO[C@H]1CCC(O[C@H]2C[C@H]([C@]3(C)CC[C@]4(C[C@H](O)[C@@H](C)[C@@H]([C@@H](C)C=C(C)C(=O)[C@H](C)C[C@H](C)C(=O)O)O4)O3)O[C@]3(O[C@@H]([C@H]4O[C@@](O)(CO)[C@H](C)C[C@H]4C)C[C@H]3C)[C@H]2C)O[C@H]1C (some centres not stated) | -25% |  |
| O=C(Nc1ccccc1-c1ccc(Cl)cc1)c1cccnc1Cl | -23.3% [at 115 µM] |  |
| O=S(=O)(c1ccc(Cl)cc1)c1ccc(Cl)cc1 | 17.1% [at 115 µM] |  |
| COC(C)(C)CCCC(C)C/C=C/C(C)=C/C(=O)OC(C)C (configuration not stated) | 11.3% |  |
| CCCCCC[C@H]1C(=O)O[C@H](C)[C@H](NC(=O)c2cccc(NC=O)c2O)C(=O)O[C@@H](C)[C@@H]1OC(=O)CC(C)C |  | 1.22 µM (active) |
| COc1ccc(C(c2ccc(OC)cc2)C(Cl)(Cl)Cl)cc1 | -20.3% [at 115 µM] |  |
| CCNC(=O)C[C@@H]1N=C(c2ccc(Cl)cc2)c2cc(OC)ccc2-n2c(C)nnc21 |  | 1.22 µM (active) |
| Cc1c(N)nc([C@H](CC(N)=O)NC[C@@H](N)C(N)=O)nc1C(=O)N[C@H](C(=O)N[C@@H](C)[C@H](O)[C@@H](C)C(=O)N[C@@H](C(=O)NCCc1nc(-c2nc(C(=O)NCCC[S+](C)C)cs2)cs1)[C@@H](C)O)C(O[C@H]1O[C@H](CO)[C@H](O)[C@@H](O)[C@@H]1O[C@H]1O[C@H](CO)[C@@H](O)[C@H](OC(N)=O)[C@H]1O)c1cnc[nH]1 (some centres not stated) | 1.72% |  |
| Nc1ccc(Cl)cc1N | 8.7% [at 115 µM] |  |
| C#C[C@]1(O)C=C[C@@H]2[C@@H]3CCC4=CC(=O)CC[C@@H]4[C@H]3CC[C@@]21CC | -8.66% |  |
| COc1ccc(C(=O)c2c(C)n(CCN3CCOCC3)c3cc(I)ccc23)cc1 | -22.1% |  |
| O=[N+]([O-])c1c2ccccc2cc2ccccc12 | 19.8% [at 115 µM] |  |

Test system: not listed separately
Assay: qHTS of pediatric cancer cell lines to identify multiple opportunities for drug repurposing: Primary screen for TC32 cells (AID 1347089); further: nearly all actives have a fitted effect of over 60% in size; on activity change, negative = cytotoxic: on the % scale 0 is the no-effect control and ±100 the full control effect
Details: TC32 Ewing sarcoma viability, CellTiter-Glo luminescence, 48 h; series mostly up to 45.8 µM; activity change, negative = cytotoxic: at the top concentration
Outline: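 qHTS, TC32, 48 h drug treatment, CellTiter-Glo luminescence as a proxy for metabolically active cells; primary top concentration 46 µM (MIPE 11-pt, NPC 8-pt); confirmatory 11-pt.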

| SMILES | Potency | activity change, negative = cytotoxic |
| --- | --- | --- |
| CO[C@H]1CCC(O[C@H]2C[C@H]([C@]3(C)CC[C@]4(C[C@H](O)[C@@H](C)[C@@H]([C@@H](C)C=C(C)C(=O)[C@H](C)C[C@H](C)C(=O)O)O4)O3)O[C@]3(O[C@@H]([C@H]4O[C@@](O)(CO)[C@H](C)C[C@H]4C)C[C@H]3C)[C@H]2C)O[C@H]1C (some centres not stated) | 18.6 µM (active) |  |
| O=C(Nc1ccccc1-c1ccc(Cl)cc1)c1cccnc1Cl |  | 0% [at 92.2 µM] |
| O=S(=O)(c1ccc(Cl)cc1)c1ccc(Cl)cc1 |  | 10.5% [at 92.2 µM] |
| CC1(C)CC/C(=C/c2ccc(Cl)cc2)C1(O)Cn1cncn1 (configuration not stated) |  | -3.38% [at 92.2 µM] |
| COC(C)(C)CCCC(C)C/C=C/C(C)=C/C(=O)OC(C)C (configuration not stated) |  | 14.2% |
| C=CCC1=C(C)C(OC(=O)C2C(C=C(C)C)C2(C)C)CC1=O (configuration not stated) |  | 0.187% [at 92.2 µM] |
| COc1ccc(C(c2ccc(OC)cc2)C(Cl)(Cl)Cl)cc1 |  | -3.58% [at 92.2 µM] |
| Cc1c(N)nc([C@H](CC(N)=O)NC[C@@H](N)C(N)=O)nc1C(=O)N[C@H](C(=O)N[C@@H](C)[C@H](O)[C@@H](C)C(=O)N[C@@H](C(=O)NCCc1nc(-c2nc(C(=O)NCCC[S+](C)C)cs2)cs1)[C@@H](C)O)C(O[C@H]1O[C@H](CO)[C@H](O)[C@@H](O)[C@@H]1O[C@H]1O[C@H](CO)[C@@H](O)[C@H](OC(N)=O)[C@H]1O)c1cnc[nH]1 (some centres not stated) | 4.15 µM (active) |  |
| Nc1ccc(Cl)cc1N |  | -3.66% [at 92.2 µM] |
| C#C[C@]1(O)C=C[C@@H]2[C@@H]3CCC4=CC(=O)CC[C@@H]4[C@H]3CC[C@@]21CC |  | 4.32% |
| COc1ccc(C(=O)c2c(C)n(CCN3CCOCC3)c3cc(I)ccc23)cc1 |  | 13% |
| CC(C)Oc1cccc(NC(=O)c2ccccc2C(F)(F)F)c1 |  | -1.07% [at 92.2 µM] |
| O=[N+]([O-])c1c2ccccc2cc2ccccc12 |  | -2.29% [at 92.2 µM] |
| Nc1ccc([N+](=O)[O-])cc1 |  | 12.6% [at 92.2 µM] |

Test system: not listed separately
Assay: qHTS of pediatric cancer cell lines to identify multiple opportunities for drug repurposing: Primary screen for DAOY cells (AID 1347090); further: nearly all actives have a fitted effect of over 55% in size;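 on activity change, negative = cytotoxic: plate controls were DMSO for no effect and bortezomib for full effect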
Details: DAOY medulloblastoma viability, CellTiter-Glo luminescence, 48 h; series mostly up to 46 µM; activity change, negative = cytotoxic: at the top concentration
Outline: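 Eight- or eleven-point concentration series, 48 h treatment at 37 degrees C in growth media; readout CellTiter-Glo luminescence. Potency and efficacy were taken from the concentration-response curves.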

| SMILES | Potency | activity change, negative = cytotoxic |
| --- | --- | --- |
| CO[C@H]1CCC(O[C@H]2C[C@H]([C@]3(C)CC[C@]4(C[C@H](O)[C@@H](C)[C@@H]([C@@H](C)C=C(C)C(=O)[C@H](C)C[C@H](C)C(=O)O)O4)O3)O[C@]3(O[C@@H]([C@H]4O[C@@](O)(CO)[C@H](C)C[C@H]4C)C[C@H]3C)[C@H]2C)O[C@H]1C (some centres not stated) | 4.69 µM (active) |  |
| O=C(Nc1ccccc1-c1ccc(Cl)cc1)c1cccnc1Cl |  | 9.83% [at 92.7 µM] |
| O=S(=O)(c1ccc(Cl)cc1)c1ccc(Cl)cc1 |  | -23% [at 92.7 µM] |
| CC1(C)CC/C(=C/c2ccc(Cl)cc2)C1(O)Cn1cncn1 (configuration not stated) |  | -8.37% [at 92.7 µM] |
| COC(C)(C)CCCC(C)C/C=C/C(C)=C/C(=O)OC(C)C (configuration not stated) |  | 7.11% |
| CCCCCC[C@H]1C(=O)O[C@H](C)[C@H](NC(=O)c2cccc(NC=O)c2O)C(=O)O[C@@H](C)[C@@H]1OC(=O)CC(C)C | 0.0372 µM (active) |  |
| CCNC(=O)C[C@@H]1N=C(c2ccc(Cl)cc2)c2cc(OC)ccc2-n2c(C)nnc21 | 5.9 µM (active) |  |
| Nc1ccc(Cl)cc1N |  | -18.4% [at 92.7 µM] |
| C#C[C@]1(O)C=C[C@@H]2[C@@H]3CCC4=CC(=O)CC[C@@H]4[C@H]3CC[C@@]21CC |  | -2.37% |
| COc1ccc(C(=O)c2c(C)n(CCN3CCOCC3)c3cc(I)ccc23)cc1 | 18.7 µM (active) |  |
| Nc1ccc([N+](=O)[O-])cc1 |  | 5.47% [at 92.7 µM] |
